# High-throughput results as filed in PubChem.
# Rows were chosen to be rich in hits. Some 2.8% of all compounds tested hit in one or more screens of this group.
# Pol eta inh-1: DNA polymerase eta (human) inhibition | recombinant Pol eta, fluorescent DNA replication assay | Potency, µM (series often up to 114 µM), for inactives: at the highest dose activity change, negative = inhibition, usual class: inhibitors | 390,000 tested, 1.2% active; also: potency is read from the fitted curve at half-maximal effect; % is scaled to controls: 0 for no effect and ±100 for the full control effect
#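 Pol eta (10 nM) was preincubated with compounds for 15 min at room temperature, after which fluorescent replication substrate (50 nM final) was added to start the reaction. Fluorescence was read kinetically at 0 and 10 min.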
# WRN helicase inh: blocks human WRN helicase | Q14191 | WRN helicase unwinding, fluorescent forked duplex, kinetic | Potency, µM (series often up to 114 µM), without a hit: at the top dose activity change, negative = inhibition, usual class: inhibitors | 360,000 tested, 0.46% active; also: potency is read from the fitted curve at half-maximal effect; % is scaled to controls: 0 for no effect and ±100 for the full control effect; nearly all actives have a fitted effect of over 55% in size
#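 WRN at 20 nM final preincubated with compound 15 min at room temperature; reaction started with 100 nM fluorophore/quencher forked duplex oligonucleotide and 2 mM ATP final. Unwinding followed kinetically by red fluorescence (ex 525, em 598 nm).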
# POLI inh: DNA polymerase iota (human) inhibition; Q9UNA4; Pol iota fluorescent replication assay, 10 min; Potency, µM (top dose mostly 115 µM), without a hit: at the highest dose activity, negative = inhibition, most hits filed as inhibitors; 390,000 tested, 1% active; AID 588590; also: potency is read from the fitted curve at half-maximal effect
#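 Pol iota at 10 nM preincubated 15 min with compounds at room temperature; reaction started with fluorescent substrate, 50 nM final. Fluorescence read kinetically at 0 and 10 min; buffer-only wells as negative control.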
# POLB inh: DNA polymerase beta (human) inhibition; Pol beta primer extension/strand displacement, fluorescence kinetic; Potency, µM (highest dose often 114 µM), inactives show top-dose activity change, negative = inhibition, usual class: inhibitors; 340,000 tested, 1.3% active; P06746; AID 485314; also: potency is read from the fitted curve at half-maximal effect; % is scaled to controls: 0 for no effect and ±100 for the full control effect
#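 Curves were derived by four-parameter Hill fits of normalized qHTS data. The kinetic fluorescent primer-extension read was taken at 0 and 10 min after 50 nM substrate, following a 15 min room-temperature preincubation of 10 nM enzyme with compounds.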
# PI5P4Ka inh: PI5P4K alpha (human) kinase inhibition; max response, %; P48426; PI5P4Kalpha enzyme, ADP-Glo luminescence, 60 min; hits give low values; 330,000 tested, 1.2% active; AID 652105; active = max response of -50% or lower; inconclusive = between -30% and -50%; inactive = -30% or higher; also: value at the top dose of about 77 µM; % is scaled to controls: 0 for no effect and ±100 for the full control effect
#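 ADP-Glo luminescence end-point read after a 60 min room-temperature kinase reaction of PI5P4Kalpha plus substrate, initiated with ATP at 5 microM final. Buffer: 0.038 M HEPES pH 7.4, EGTA, 0.1% CHAPS, 5% DMSO.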
# Pol kappa inh-1: blocks human DNA polymerase kappa activity; Q9UBT6; purified Pol kappa, fluorescent DNA synthesis assay, 10 min; Potency, µM (series often up to 107 µM), without a hit: top-dose activity, negative = inhibition, actives largely listed as inhibitors; 400,000 tested, 0.53% active; AID 588579; also: potency is read from the fitted curve at half-maximal effect; % is scaled to controls: 0 for no effect and ±100 for the full control effect
# Target sequence (Q9UBT6 whole entry, looked up): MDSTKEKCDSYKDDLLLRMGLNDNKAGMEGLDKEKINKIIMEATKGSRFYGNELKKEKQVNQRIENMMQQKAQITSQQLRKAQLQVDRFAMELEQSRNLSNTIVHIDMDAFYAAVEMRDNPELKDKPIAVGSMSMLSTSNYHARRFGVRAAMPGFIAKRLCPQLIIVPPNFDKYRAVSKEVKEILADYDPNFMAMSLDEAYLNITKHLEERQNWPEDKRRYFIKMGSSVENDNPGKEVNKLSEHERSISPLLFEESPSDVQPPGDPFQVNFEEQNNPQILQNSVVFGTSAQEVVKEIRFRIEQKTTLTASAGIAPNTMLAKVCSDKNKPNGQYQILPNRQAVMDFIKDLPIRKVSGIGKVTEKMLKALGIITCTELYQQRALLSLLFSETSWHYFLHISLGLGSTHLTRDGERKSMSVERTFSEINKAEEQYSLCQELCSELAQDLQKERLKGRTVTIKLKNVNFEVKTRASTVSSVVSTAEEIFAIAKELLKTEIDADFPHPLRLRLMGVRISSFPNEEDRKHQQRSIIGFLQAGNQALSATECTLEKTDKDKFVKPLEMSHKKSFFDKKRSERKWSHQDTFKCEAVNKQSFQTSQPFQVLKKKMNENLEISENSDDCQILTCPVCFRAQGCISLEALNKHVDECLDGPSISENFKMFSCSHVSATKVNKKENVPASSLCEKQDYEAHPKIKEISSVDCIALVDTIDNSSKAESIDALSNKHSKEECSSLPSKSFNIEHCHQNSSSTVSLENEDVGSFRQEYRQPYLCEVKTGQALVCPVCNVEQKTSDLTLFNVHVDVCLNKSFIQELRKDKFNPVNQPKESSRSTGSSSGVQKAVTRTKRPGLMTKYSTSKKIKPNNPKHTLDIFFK
#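 Inhibition of 10 nM Pol kappa is measured by a fluorescent read-out at 0 and 10 min following addition of 50 nM substrate (final), with a 15-min room-temperature compound preincubation.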
# GALK confirm: galactokinase (human) inhibition, confirmation | shares compounds with Pol eta inh-1 | purified GALK, Kinase-Glo ATP depletion luminescence | Potency, µM (doses to about 115 µM), without a hit: at the top dose activity, negative = inhibition, usual class: inhibitors | 150 tested, 70% active | AID 2015
# Redox cycling: redox cycling activity in phenol red-HRP assay | shares compounds with Pol eta inh-1 | Phenol red-HRP H2O2 redox cycling, absorbance 600 nm | Potency, µM (titrated, usually from 115 µM), without a hit: at the highest dose activity change, negative = H2O2 signal, most hits filed as inhibitors | 150 tested, 40% active
# HEK293 tox: reduces HEK-293 cell viability in GALK counter-screen | shares compounds with Pol eta inh-1 | HEK-293 viability, ATP luminescence (CellTiter-Glo), 24/48 h | Potency, µM (doses to about 46.1 µM), without a hit: at the top dose activity change, negative = cytotoxicity, actives largely listed as inhibitors | 170 tested, 10% active | AID 2547; also: potency is read from the fitted curve at half-maximal effect; % is scaled to controls: 0 for no effect and ±100 for the full control effect
# Pol kappa inh-2: confirmation of human DNA polymerase kappa inhibitors; 920 tested, 76% active; Potency, µM, most hits filed as inhibitors; AID 720501; shares compounds with Pol eta inh-1; purified Pol-kappa, fluorescent strand-displacement substrate; also: potency is read from the fitted curve at half-maximal effect
# Pol eta inh-2: Pol eta (human) inhibition, cherry-pick confirmation; shares compounds with Pol eta inh-1; Pol eta primer extension, TAMRA/BHQ fluorescence, 10 min; Potency, µM, most hits filed as inhibitors; 2,600 tested, 64% active; AID 720502; also: potency is read from the fitted curve at half-maximal effect
# * marks the source's active call; other numbers are inactive results; ? = inconclusive; / = not tested or not shown; [ ] = remark or other dose. Unless noted, calls follow the shape of the dose curve; as a rule, active = well fitted curve in the direction sought with a large enough effect; inconclusive = small, poorly fitted or top-dose-only effect, or another doubt; inactive = no such curve, though single readings can be large; an effect the other way counts as inactive or inconclusive.
SMILES,Pol eta inh-1,WRN helicase inh,POLI inh,POLB inh,PI5P4Ka inh,Pol kappa inh-1,Pol eta inh-2,others
Cc1cccc(N2CCN(S(=O)(=O)c3ccc4c(c3)C(C)(C)C(=O)N4C)CC2)c1C,22.4µM*,-9.3%[11.6 µM],?,12.6µM*,?,?,?,
CN(C)c1ccc(N2C(=O)CSC2=S)cc1,-11.6%,?,?,-8.5%,-12.3,-43.2%,?,
O=C(CSc1nnc(-c2ccco2)o1)c1ccc(F)c(F)c1,-17.6%,-2.6%,17.6%,-2.2%,/,-1.2%,/,
O=C1SC(SCc2ccccc2Cl)=N/C1=C\c1ccc(C(=O)O)cc1,50.1µM*,-18.4%[11.6 µM],?,?,-27.1,-39.8%,?,
Cc1nc2ccn(Cc3cccs3)c(=O)c2cc1C(=O)Nc1ccccc1,-14.6%,/,2.9%,-6.6%,/,13.6%,/,
COc1ccc(NC(=O)/C(C#N)=C\c2ccc(-c3cc(C(=O)O)ccc3C)o2)cc1,20µM*,?,?,22.4µM*,?,?,42.6*,Pol kappa inh-2=47.4*
O=C(OCC(=O)N1CCCC1=O)c1nc(Cl)c(Cl)c(Cl)c1Cl,56.2µM*,-6.1%[11.6 µM],?,?,-20.4,?,?,
Cc1oc(-c2cccc(Cl)c2)nc1Cn1c(SCc2ccccc2F)nc2ccncc21,-11.2%,/,12.6%,10.7%,/,-0.6%,/,
O=C1Nc2ccccc2SC(c2ccccc2)C1O (stereo not given),2.82µM*,?,?,22.4µM*,-82.2*,79.4µM*,?,
CCOc1ccc(-c2cc(C)n3nc(C(N)=O)cc3n2)cc1,22.4µM*,?,28.2µM*,?,?,-18.3%,?,
Cc1ccc(-n2nc(C)c3c(C(=O)NCCc4ccc(S(N)(=O)=O)cc4)cc(C)nc32)cc1,-15.0%,/,-6.8%,?,/,-8.7%,/,
CCOC(=O)Cc1csc(SCn2nnc3ccccc3c2=O)n1,-7.4%,7.8%,-3.7%,-17.1%,2.9,5.8%,/,
Cc1ccccc1NS(=O)(=O)c1ccc2[nH]cc(C(=O)N3CCCC3)c(=O)c2c1,89.1µM*,/,?,?,/,5.4%[60.1 µM],?,
Cc1ccc(CNC(=O)c2ccc3c(c2)N(Cc2ccccc2F)C(=O)c2ccccc2S3(=O)=O)cc1,-6.4%,/,-12.0%,?,/,-21.7%,/,
CC(C)OC(=O)CN1C(=O)S/C(=C/c2ccc(N3CCCCC3)o2)C1=O,-2.3%,-11.0%,?,-0.9%,/,-5.0%,/,
Cc1cccc(C(=O)Oc2ccc(/C=N/NC(=O)c3ccncc3)cc2)c1,-2.9%,3.0%,152.8%,1.9%,2.5,0.0%,/,
COc1cc(/C=C/C(=O)O)cc(S(=O)(=O)Nc2ccccc2C(=O)NCc2ccco2)c1OC,22.4µM*,-8.9%[11.6 µM],?,/,1.5,?,?,
CCN(CC)CCNC(=O)C(=O)NCC(c1cccnc1)N1CCN(c2ccc(F)cc2)CC1 (stereo not given),-13.6%,/,49.3%,-1.1%,/,-6.2%,/,
Cc1ccc(Nc2nn3c(=O)c4cc5c(cc4nc3s2)OCO5)cc1Cl,-7.2%,/,-5.4%,34.3%,/,-2.2%,/,
C#Cc1ccc([C@H]2C=C(C(=O)O)O[C@@H](OCc3ccc(CO)cc3)C2)cc1,35.5µM*,-22.8%[57.1 µM],?,28.2µM*,-21.2,?,/,Pol kappa inh-2=42.3*
COC(=O)c1c(C)[nH]c(C(=O)COc2ccc3ccc(=O)oc3c2)c1C,44.7µM*,-12.9%[11.6 µM],?,/,-4.8,-37.6%,?,
CCOC(=O)C1=C(C)N=c2s/c(=C\c3ccc(O)c([N+](=O)[O-])c3)c(=O)n2C1c1ccccc1OC (stereo not given),8.1%,-14.2%,?,1.0%,?,-22.5%,/,
Cc1nnsc1S(=O)c1ccc(Cl)cc1 (stereo not given),-2.9%,0.1%,-25.9%,11.7%,-2.5,-14.6%,/,
CC(=O)NCc1ccc(C(=O)COC(=O)COc2ccccc2)s1,22.4µM*,-18.3%,44.7µM*,/,-0.9,?,75.7*,
O=c1[nH]c(/C=C/c2cccc([N+](=O)[O-])c2)c([N+](=O)[O-])c(=O)[nH]1,25.1µM*,-4.9%[11.6 µM],?,-21.2%,-67.2*,-3.3%,/,GALK confirm=37.5µM*;Redox cycling=2.1%;HEK293 tox=6.9%
SMILES,Pol eta inh-1,WRN helicase inh,POLI inh,POLB inh,PI5P4Ka inh,Pol kappa inh-1,Pol eta inh-2,others
CC1(CC(=O)N/N=C/c2cc([N+](=O)[O-])c(O)cc2O)OCCO1,22.4µM*,?,?,4.47µM*,-64.1*,?,?,
O=S(=O)(Nc1nc2c(s1)CCCC2)c1ccc2ccccc2c1,-13.3%,-8.7%,-5.5%,0.6%,-11.2,-8.5%,/,
S=C1Cc2ccccc2N1,25.1µM*,6.4%,10µM*,1.3%,-63.8*,-23.4%,/,GALK confirm=26.6µM*;Redox cycling=7.49µM*;HEK293 tox=0.2%
CC(=O)NS(=O)(=O)c1ccc(NC(=O)c2cc(-c3ccc(C)c(C)c3)nc3ccccc23)cc1,22.4µM*,?,-22.5%,25.1µM*,?,-7.1%,75.7*,
Cc1cc2c(=O)n(Cc3ccco3)c(SCC(=O)N3CCCc4ccccc43)nc2s1,7.6%,-9.6%,-32.5%,?,/,-4.9%,/,
CCOc1ccc(NC(=O)Nc2cc3c(cc2N2CCCCC2)n(C)c(=O)n3C)cc1,-14.8%,/,35.9%,-21.8%,/,0.0%,/,
